# Compounds with a hit are over-represented: about 2.3% of the library has one in this group of screens.
# Rtt109 HAT inh – inhibitors of Candida albicans Rtt109/Vps75 histone acetyltransferase; Q5AAJ8; purified Rtt109/Vps75, ThioGlo CoA-SH fluorescence, 4 h; inhibition, % at 34.9 µM; hit rate 0.16% among 330,000;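 active = inhibition of at least 50% in every replicate; inconclusive = best replicate reaches 50% inhibition but some replicates fall short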
# DENV2 CPE rescue – DENV2-induced cell death inhibition. DENV2-infected cells, cytopathic effect rescue, plate reader. CPE inhibition, % at 9.99 µM. AID 651640. hit rate 1.7% among 350,000; in the data active = CPE inhibition above about 20%, passing the limit was not always enough; inconclusive = no clear call, values can overlap the other calls; tested in BHK-21 cells;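 also: 0% = median of neutral control wells and 100% = median of positive control wells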
# SIRT5 block – sirtuin-5 (human) deacylase inhibition; Q9NXA8; Purified SirT5, succinyl-peptide AMC, trypsin-coupled fluorescence; inhibition, % at 15 µM; hit rate 1.1% among 330,000; in the data active = inhibition above about 15%; inconclusive = no clear call, values can overlap the other calls
# ERp5 block – ERp5 (human) disulfide isomerase inhibition. Q15084. ERp5 insulin aggregation, absorbance 650 nm, 90 min. inhibition, % at 9.99 µM. hit rate 0.05% among 350,000. AID 651711;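 active = mean replicate inhibition above about 25%, with every replicate also reaching it, limit read from the data, passing the limit was not always enough; inconclusive = only one of those two criteria met; inactive = neither criterion met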
# PDI turbidity – inhibitors of human protein disulfide isomerase. inhibition, % at 10 µM. PDI insulin aggregation turbidity, A650, 90 min. hit rate 0.052% among 350,000;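 active = mean inhibition across replicates of 30% or more, whatever share of single replicates reach that level; inconclusive = mean inhibition below 30% while every single replicate reaches 30%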
# Target sequence (P07237 whole entry, looked up): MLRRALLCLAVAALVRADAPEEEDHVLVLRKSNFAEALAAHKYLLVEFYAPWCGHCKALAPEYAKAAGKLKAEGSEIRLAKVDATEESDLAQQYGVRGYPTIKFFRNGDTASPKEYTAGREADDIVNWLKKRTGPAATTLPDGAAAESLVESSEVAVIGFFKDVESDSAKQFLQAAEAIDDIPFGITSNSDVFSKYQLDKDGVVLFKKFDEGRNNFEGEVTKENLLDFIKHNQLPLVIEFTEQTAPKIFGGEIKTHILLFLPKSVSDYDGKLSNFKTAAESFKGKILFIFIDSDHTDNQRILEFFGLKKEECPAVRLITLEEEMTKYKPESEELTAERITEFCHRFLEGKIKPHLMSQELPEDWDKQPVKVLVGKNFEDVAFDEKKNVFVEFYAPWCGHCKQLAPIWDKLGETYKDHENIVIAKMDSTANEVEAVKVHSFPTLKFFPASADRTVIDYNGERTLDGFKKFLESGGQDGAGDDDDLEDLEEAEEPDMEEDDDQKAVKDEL
# An asterisk follows results filed as active; ? = inconclusive; / = not tested or not shown.
SMILES,Rtt109 HAT inh,DENV2 CPE rescue,SIRT5 block,ERp5 block,PDI turbidity
CC(C)CC#Cc1ccc2c(c1)O[C@H](CN(C)C(=O)c1ccccc1F)[C@@H](C)CN([C@@H](C)CO)S2(=O)=O,/,32*,9,2,/
C[C@@H]1CCCCO[C@@H](CN(C)CC2CCCCC2)[C@@H](C)CN([C@H](C)CO)C(=O)c2cc(N(C)C)ccc2O1,/,48*,3,-4,/
COc1ccc2c3c(n(C)c2c1)[C@H](CO)N(Cc1nccs1)CC31CCN(C)CC1,/,10,/,/,/
CCCN1C[C@H](C)[C@H](OC)CN(C)C(=O)c2ccc(NC(=O)CC(F)(F)F)cc2OC[C@@H]1C,/,33*,/,-3,/
C[C@@H]1CN([C@H](C)CO)C(=O)c2cc(NC(=O)c3ccccc3)ccc2O[C@@H](C)CCCCO[C@@H]1CN(C)S(C)(=O)=O,/,0,1,0,/
COc1ccc(-c2cc3ccccc3c(=O)o2)cc1,/,5,6,7,/
C[C@H](O)C#Cc1ccc2c(c1)O[C@H](CN(C)C(=O)CN(C)C)[C@H](C)CN([C@H](C)CO)S2(=O)=O,/,42*,6,6,/
O=C(O)C[C@@H]1C[C@@H]2c3cc(NC(=O)c4ccc5c(c4)OCO5)ccc3O[C@@H]2[C@H](CO)O1,/,4,-1,-3,/
CCC(c1nnnn1-c1c(C)cccc1C)N1CCN(C/C=C/c2ccccc2)CC1 (stereo not given),/,106*,14,2,/
CC1(C)CC(=O)c2cc(C(=O)NNc3ccccc3)c(=O)n(-c3ccccc3)c2C1,12,3,21*,-3,1
COc1ccccc1Nc1nnc(SCC2CCCCO2)s1 (stereo not given),-7,-13,-2,3,7
C[C@H](O)C#Cc1ccc2c(c1)O[C@H](CN(C)Cc1ccc(-c3ccccc3)cc1)[C@H](C)CN([C@@H](C)CO)S2(=O)=O,/,4,27*,-5,/
COc1ccc(-c2cnc3c(c2)C(=O)N([C@H](C)CO)C[C@@H](C)[C@@H](CN(C)C(=O)C2CCCCC2)O3)cc1,/,1,0,0,/
CC(=O)N1CC2(C1)[C@@H](c1ccc(-c3ccc(C#N)cc3)cc1)[C@@H](CO)N2C(C)=O,/,1,7,1,/
COc1ccc(NC(=O)N(C)C[C@@H]2Oc3ccc(NS(=O)(=O)c4ccc(Cl)cc4)cc3CC(=O)N([C@H](C)CO)C[C@@H]2C)cc1,/,-8,-2,-7,/
CC1CCC(CN2C(Nc3ccccc3)=NC[C@@H]2Cc2ccccc2)CC1 (stereo not given in full),-4,-3,/,-4,9
C[C@@H]1CN([C@@H](C)CO)S(=O)(=O)c2ccc(-c3cccc(C(=O)N(C)C)c3)cc2O[C@H]1CN(C)Cc1ccc2c(c1)OCO2,/,4,19*,-1,/
CC(C)C[C@@H]1NC(=O)[C@@H]2C[C@H](C(=O)O)[C@H](c3cccc(OCCO)c3)N2C1=O,/,3,-1,0,/
C[C@@H]1CCCCO[C@H](CN(C)Cc2ccccc2)[C@@H](C)CN([C@H](C)CO)C(=O)c2cc(NC(=O)c3ccccc3)ccc2O1,/,0,-3,3,-4
COc1ccc(-c2noc(CCCC(=O)Nc3ccc(C(N)=O)cc3)n2)cc1,24,/,/,/,-4
C[C@@H]1CN([C@@H](C)CO)C(=O)c2cc(-c3ccc(F)cc3)cnc2O[C@@H]1CN(C)CC1CCCC1,/,-8,10,4,/
COc1ccc(NC(=S)NC(=O)/C=C/c2ccccc2)cc1,5,38*,1,0,5
CC1CCC(CN2C(Nc3ccccc3)=NC[C@@H]2C)CC1 (stereo not given in full),1,40*,3,-5,1
CCCC#Cc1ccc([C@H]2[C@@H](CO)N(S(C)(=O)=O)[C@H]2C#N)cc1,/,-3,3,1,/
COc1ccc(Cl)cc1NC(=O)c1cccc(NC(=O)CCC(=O)O)c1,6,?,19*,-2,-11
SMILES,Rtt109 HAT inh,DENV2 CPE rescue,SIRT5 block,ERp5 block,PDI turbidity
CO[C@@H](CN(C)S(=O)(=O)c1ccc(C)cc1)[C@H](C)CN(Cc1ccccc1Cl)[C@@H](C)CO,/,3,0,0,/
O=C(O)C1Nc2c(Cl)cc(Cl)cc2C2C=CCC12 (stereo not given),-3,/,/,/,-31
C[C@@H]1CN([C@H](C)CO)C(=O)c2cc(NC(=O)Cn3cnnn3)ccc2O[C@@H]1CN(C)S(=O)(=O)c1cn(C)cn1,/,2,-2,-3,/
CN1C(=O)c2cc(NC(=O)Nc3ccccc3F)ccc2OC[C@H]2O[C@H](CC(=O)NCc3ccc(-c4ccccc4)cc3)CC[C@@H]21,/,?,11,5,/
COc1ccccc1N=C1SC(C(=O)Nc2cccc(Cl)c2Cl)C(N)=C1C(N)=O (stereo not given),-9,5,21*,-10,-3
N#Cc1ccc(-c2ccc3c(c2)[C@H]2[C@H](CCN2C(=O)C2CCC2)[C@H](CO)N3)cc1,/,35*,-5,1,/
CCOc1ccc(C(=O)N/N=C/c2ccc(-c3ccc(S(=O)(=O)Nc4ncccn4)cc3)o2)cc1,2,/,/,/,2
COc1ccc(/C=N/NC(=O)c2nc(-c3ccccc3)n(-c3ccccc3)n2)cc1OC,2,38*,/,-3,-9
O=C1NC(=S)S/C1=C/c1ccc(OC(=O)c2ccco2)cc1,-5,-8,81*,0,1
CS(=O)(=O)N(CC(=O)N1CCCC1)c1cccc(F)c1,-6,-1,101*,2,-4
C[C@H](O)C#Cc1ccc2c(c1)O[C@H](CN(C)Cc1ccccc1)[C@H](C)CN([C@@H](C)CO)S2(=O)=O,/,-2,-1,-2,/
COc1ccc(CN(C)C[C@@H]2Oc3ccc(NC(=O)Nc4ccc(C(F)(F)F)cc4)cc3C(=O)N([C@@H](C)CO)C[C@H]2C)cc1,/,44*,-6,6,/
Cc1ccc(S(=O)(=O)Nc2ccc3c(c2)C(=O)N([C@H](C)CO)C[C@H](C)[C@H](CN(C)S(=O)(=O)c2ccc(F)cc2)OCCCC[C@H](C)O3)cc1,/,-2,17*,-4,/
Cc1cccc(NC(=O)c2nc[nH]c2C(=O)NC[C@H](C)O)c1,/,6,27*,0,4
C/C=C/c1ccc2c(c1)O[C@@H](CN(C)C(=O)C1CCOCC1)[C@H](C)CN([C@@H](C)CO)S2(=O)=O,/,-7,0,-3,/

# Screens as filed in PubChem.
